Here are results for eleven molecules from ChEMBL document CHEMBL5724796, “Tm Shift (DSF) assay results for EUbOPEN Chemogenomics Library” (2024).

SMILES strings stand for the structures.

Details in all cases: Compound concentration 20.0 uM
In experiment [1] the target is Tyrosine-protein kinase ABL1 (Homo sapiens) (UniProt P00519).
Experiment [2] addresses Bromodomain-containing protein 4 (Homo sapiens) (UniProt O60885).
The target in experiment [3] is Cyclin-dependent kinase 2 (Homo sapiens) (UniProt P24941).
Experiment [4] has as its target Casein kinase I isoform delta (Homo sapiens) (UniProt P48730).
The target in experiment [5] is Glycogen synthase kinase-3 beta (Homo sapiens) (UniProt P49841).
Chain of Glycogen synthase kinase-3 beta (Homo sapiens) (P49841 whole entry, looked up): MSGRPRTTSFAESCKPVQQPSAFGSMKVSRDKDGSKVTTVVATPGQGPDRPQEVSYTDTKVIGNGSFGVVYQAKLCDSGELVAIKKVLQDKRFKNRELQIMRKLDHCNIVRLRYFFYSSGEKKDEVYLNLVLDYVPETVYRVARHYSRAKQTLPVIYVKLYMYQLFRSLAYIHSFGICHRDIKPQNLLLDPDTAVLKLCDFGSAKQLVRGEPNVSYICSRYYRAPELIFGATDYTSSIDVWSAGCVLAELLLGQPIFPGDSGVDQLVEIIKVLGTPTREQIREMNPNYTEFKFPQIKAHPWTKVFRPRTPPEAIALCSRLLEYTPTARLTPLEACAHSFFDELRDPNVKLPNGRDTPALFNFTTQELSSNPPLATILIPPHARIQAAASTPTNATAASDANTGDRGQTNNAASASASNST
The target of experiment [6] is Mitogen-activated protein kinase 1 (Homo sapiens) (UniProt P28482).
Chain of Mitogen-activated protein kinase 1 (Homo sapiens) (P28482 whole entry): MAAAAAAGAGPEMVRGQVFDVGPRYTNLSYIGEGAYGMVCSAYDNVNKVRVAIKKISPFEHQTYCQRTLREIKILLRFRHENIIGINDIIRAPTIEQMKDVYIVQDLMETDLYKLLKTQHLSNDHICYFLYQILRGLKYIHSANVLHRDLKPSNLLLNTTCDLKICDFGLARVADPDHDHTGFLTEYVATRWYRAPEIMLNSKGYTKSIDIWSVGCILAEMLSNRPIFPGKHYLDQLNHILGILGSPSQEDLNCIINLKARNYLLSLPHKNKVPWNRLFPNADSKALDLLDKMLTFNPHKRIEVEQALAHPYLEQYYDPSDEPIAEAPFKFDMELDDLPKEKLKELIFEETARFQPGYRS
For experiment [7], the target named is T1, Aurora kinase A (Homo sapiens) (UniProt O14965).
T1 sequence (whole entry): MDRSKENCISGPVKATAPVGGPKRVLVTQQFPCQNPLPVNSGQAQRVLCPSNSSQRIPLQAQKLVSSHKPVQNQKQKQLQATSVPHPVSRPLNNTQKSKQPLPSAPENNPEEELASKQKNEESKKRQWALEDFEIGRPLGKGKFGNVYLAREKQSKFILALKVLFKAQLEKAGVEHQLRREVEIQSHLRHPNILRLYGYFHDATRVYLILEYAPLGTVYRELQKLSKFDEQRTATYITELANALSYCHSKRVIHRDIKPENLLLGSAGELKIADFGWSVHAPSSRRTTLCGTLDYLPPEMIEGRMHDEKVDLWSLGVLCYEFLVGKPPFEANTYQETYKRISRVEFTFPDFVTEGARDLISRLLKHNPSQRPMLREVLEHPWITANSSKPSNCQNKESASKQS

Experiment [8] concerns the target T2, Transcription intermediary factor 1-alpha (Homo sapiens) (UniProt O15164).
T2 sequence (whole entry): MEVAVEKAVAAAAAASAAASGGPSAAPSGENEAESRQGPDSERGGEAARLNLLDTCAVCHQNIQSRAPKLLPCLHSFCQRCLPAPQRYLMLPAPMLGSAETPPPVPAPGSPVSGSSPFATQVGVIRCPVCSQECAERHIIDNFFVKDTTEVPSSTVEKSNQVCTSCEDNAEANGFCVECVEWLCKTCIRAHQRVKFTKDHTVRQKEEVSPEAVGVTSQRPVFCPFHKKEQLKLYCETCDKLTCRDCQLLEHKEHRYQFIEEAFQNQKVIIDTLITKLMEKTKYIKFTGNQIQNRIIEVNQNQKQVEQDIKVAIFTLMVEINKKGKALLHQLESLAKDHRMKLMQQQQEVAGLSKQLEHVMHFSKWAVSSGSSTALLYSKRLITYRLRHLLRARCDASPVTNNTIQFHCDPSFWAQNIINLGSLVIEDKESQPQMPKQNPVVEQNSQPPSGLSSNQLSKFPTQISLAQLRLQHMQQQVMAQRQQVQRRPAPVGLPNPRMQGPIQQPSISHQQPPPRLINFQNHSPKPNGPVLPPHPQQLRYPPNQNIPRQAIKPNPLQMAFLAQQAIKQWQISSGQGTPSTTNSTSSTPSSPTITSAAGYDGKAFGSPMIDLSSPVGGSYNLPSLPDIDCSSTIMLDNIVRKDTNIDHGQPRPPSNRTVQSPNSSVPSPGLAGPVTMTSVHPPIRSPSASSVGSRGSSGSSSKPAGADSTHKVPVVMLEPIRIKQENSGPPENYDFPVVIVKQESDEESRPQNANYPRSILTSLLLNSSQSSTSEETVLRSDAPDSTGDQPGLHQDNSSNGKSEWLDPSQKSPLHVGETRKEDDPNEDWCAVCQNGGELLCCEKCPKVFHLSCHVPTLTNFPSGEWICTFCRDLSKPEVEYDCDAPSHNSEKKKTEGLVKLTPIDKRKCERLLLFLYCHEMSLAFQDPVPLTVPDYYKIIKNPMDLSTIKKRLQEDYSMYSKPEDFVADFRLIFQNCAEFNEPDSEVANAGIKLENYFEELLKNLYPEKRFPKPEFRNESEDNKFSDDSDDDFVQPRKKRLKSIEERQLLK

Chain of Tyrosine-protein kinase ABL1 (Homo sapiens) (P00519 whole entry): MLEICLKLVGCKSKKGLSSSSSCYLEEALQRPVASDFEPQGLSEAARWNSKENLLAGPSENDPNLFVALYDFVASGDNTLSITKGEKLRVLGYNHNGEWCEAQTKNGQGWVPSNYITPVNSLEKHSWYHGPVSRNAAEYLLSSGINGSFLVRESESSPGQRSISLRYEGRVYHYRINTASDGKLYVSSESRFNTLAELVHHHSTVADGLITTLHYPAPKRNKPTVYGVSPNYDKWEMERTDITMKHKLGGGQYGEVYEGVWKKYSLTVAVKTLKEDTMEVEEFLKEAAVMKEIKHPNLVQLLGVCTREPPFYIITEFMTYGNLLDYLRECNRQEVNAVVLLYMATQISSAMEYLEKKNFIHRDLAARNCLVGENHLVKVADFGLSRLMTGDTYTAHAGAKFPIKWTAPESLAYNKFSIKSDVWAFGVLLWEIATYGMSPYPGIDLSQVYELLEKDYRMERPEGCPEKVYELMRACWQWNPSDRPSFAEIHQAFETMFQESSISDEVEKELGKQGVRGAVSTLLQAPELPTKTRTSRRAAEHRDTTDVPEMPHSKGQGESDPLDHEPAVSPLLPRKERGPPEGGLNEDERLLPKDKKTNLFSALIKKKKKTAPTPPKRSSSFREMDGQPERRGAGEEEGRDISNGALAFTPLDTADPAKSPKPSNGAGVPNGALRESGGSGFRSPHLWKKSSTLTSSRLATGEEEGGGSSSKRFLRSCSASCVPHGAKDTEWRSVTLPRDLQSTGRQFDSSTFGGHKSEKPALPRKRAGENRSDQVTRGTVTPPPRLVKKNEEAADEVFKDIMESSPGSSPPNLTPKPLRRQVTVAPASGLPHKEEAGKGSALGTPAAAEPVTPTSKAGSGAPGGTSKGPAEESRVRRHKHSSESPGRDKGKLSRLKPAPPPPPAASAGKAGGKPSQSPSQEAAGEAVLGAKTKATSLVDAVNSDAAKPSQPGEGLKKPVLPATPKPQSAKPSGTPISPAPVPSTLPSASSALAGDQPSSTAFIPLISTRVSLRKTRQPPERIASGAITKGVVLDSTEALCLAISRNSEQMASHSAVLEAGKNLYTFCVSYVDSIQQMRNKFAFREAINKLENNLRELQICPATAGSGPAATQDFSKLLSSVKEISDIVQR
Chain of Casein kinase I isoform delta (Homo sapiens) (P48730 whole entry, looked up, canonical isoform): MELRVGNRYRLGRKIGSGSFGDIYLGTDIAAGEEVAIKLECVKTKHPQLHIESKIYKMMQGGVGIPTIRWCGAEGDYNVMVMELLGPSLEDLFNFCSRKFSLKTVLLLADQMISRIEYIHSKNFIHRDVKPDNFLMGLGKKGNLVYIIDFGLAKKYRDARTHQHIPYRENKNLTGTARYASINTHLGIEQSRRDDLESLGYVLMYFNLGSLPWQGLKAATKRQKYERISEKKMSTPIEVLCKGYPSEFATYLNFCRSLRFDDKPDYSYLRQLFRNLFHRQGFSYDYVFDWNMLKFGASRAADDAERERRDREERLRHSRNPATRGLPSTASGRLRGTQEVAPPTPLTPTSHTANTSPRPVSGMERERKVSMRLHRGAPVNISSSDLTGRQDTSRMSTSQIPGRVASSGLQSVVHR

`O=C(NCCCOc1ccc2[nH]c(=O)ccc2c1)N(C1CC1)[C@@H]1CCCC[C@H]1O`: the ΔTm was 0.31 °C in experiment [1]; -0.85 °C in experiment [2]; -0.14 °C in experiment [3]; -0.05 °C in experiment [4]; -0.66 °C in experiment [5]; 0.1 °C in experiment [6]. The ΔTm in experiment [7] is -2.39 °C; in experiment [8], 0.02 °C.

Consider `Cc1ncsc1-c1ccc(CNC(=O)[C@@H]2C[C@@H](O)CN2C(=O)[C@@H](NC(=O)COCC(C)(COCCOCCOCCNC(=O)C[C@@H]2N=C(c3ccc(Cl)cc3)c3c(sc(C)c3C)-n3c(C)nnc32)COCCOCCOCCNC(=O)C[C@@H]2N=C(c3ccc(Cl)cc3)c3c(sc(C)c3C)-n3c(C)nnc32)C(C)(C)C)cc1`, for which the shift in melting temperature (ΔTm) was -0.19 °C in experiment [1]; 0 °C in experiment [2]; -4.95 °C in experiment [3]; -6.12 °C in experiment [4]; -4.05 °C in experiment [5]; -12 °C in experiment [6]. In addition, the ΔTm is -4.07 °C in experiment [7] and -6.48 °C in experiment [8].

In the case of `CCCOc1cccc(Oc2cc3c(cc2NS(=O)(=O)c2cccc(C(=O)NCCOCCOCCOCC(=O)N[C@H](C(=O)N4C[C@H](O)C[C@H]4C(=O)NCc4ccc(-c5scnc5C)cc4)C(C)(C)C)c2)n(C)c(=O)n3C)c1`, the shift in melting temperature (ΔTm) in experiment [1] was 0.11 °C; in experiment [2], -8.44 °C; in experiment [3], -3.98 °C; in experiment [4], 0.83 °C; in experiment [5], -4.03 °C; in experiment [6], 0 °C. For the same molecule, the ΔTm in experiment [7] was -2.91 °C; in experiment [8] it was -3.82 °C.

As to `CNc1nccc(CN([C@H]2CC[C@H](N)CC2)S(=O)(=O)c2ccc(S(=O)(=O)N(Cc3ccc(Cl)cc3)C3CCCC3)cc2)n1`, the thermal shift (ΔTm) was -0.6 °C in experiment [1]; -2 °C in experiment [2]; -0.02 °C in experiment [3]; -0.71 °C in experiment [4]; -0.62 °C in experiment [5]; -3.03 °C in experiment [6]. For the same molecule, the figures for the ΔTm in experiment [7] and in experiment [8] were -2.32 °C and 0.19 °C, respectively.

As for `O=c1[nH]ccc2cc(F)c(NS(=O)(=O)c3ccc(N4CC[C@@H](O)C4)s3)cc12`, the thermal shift (ΔTm) is 0.78 °C in experiment [1]; -1.78 °C in experiment [2]; 0.35 °C in experiment [3]; 0.39 °C in experiment [4]; -0.79 °C in experiment [5]; 0.11 °C in experiment [6]. Moreover, the figures for the ΔTm in experiment [7] and in experiment [8] were -0.16 °C and -0.69 °C, respectively.

With `O=C(Nc1ccccc1C(=O)O)c1cc(S(=O)(=O)c2ccccc2)ccc1Cl`, the ΔTm in experiment [1] was 0.57 °C; in experiment [2] it was -2.4 °C; in experiment [3] it was 0.28 °C; in experiment [4], -0.33 °C; in experiment [5], 0.26 °C; in experiment [6], 0.08 °C. Further, the ΔTm is -2.26 °C in experiment [7] and 1.1 °C in experiment [8].

Regarding `Cc1nc(F)ccc1-c1cc(Cn2ccn(C)c2=N)cc(C(=O)NCc2ccc(Cl)c(Cl)c2)c1`, the shift in melting temperature (ΔTm) in experiment [1] was 0.39 °C; in experiment [2] it was -2.09 °C; in experiment [3], -0.77 °C; in experiment [4], 0.13 °C; in experiment [5], -0.9 °C; in experiment [6], -0.24 °C. Besides, the thermal shift (ΔTm) in experiment [7] was -0.34 °C; in experiment [8], -1.96 °C.

As to `COc1cc(Cl)ccc1C1=CN(c2ccc(-c3ccccc3OC)cc2)C2=NCCCN12`, the thermal shift (ΔTm) in experiment [1] is 0.67 °C; in experiment [2] it was -3.63 °C; in experiment [3], -0.6 °C; in experiment [4], -0.21 °C; in experiment [5], -0.51 °C; in experiment [6] it was -0.14 °C. Moreover, the ΔTm is -2.63 °C in experiment [7] and -1.41 °C in experiment [8].

As for `O=C(N(CCc1ccccc1)C1CCCCC1)n1ncc(-c2ccc(OC(F)(F)F)cc2)n1`, the ΔTm in experiment [1] is -0.68 °C; in experiment [2] it was -2.75 °C; in experiment [3] it was 0.18 °C; in experiment [4], 0.03 °C; in experiment [5], -3.35 °C; in experiment [6], 0.11 °C. For the same molecule, the ΔTm is -1.75 °C in experiment [7] and 0.14 °C in experiment [8].

Regarding `O=C(Nc1c(Cl)cncc1Cl)c1ccc(OC(F)F)c(OCC2CC2)c1`, the ΔTm in experiment [1] is 0.75 °C; in experiment [2], -3.16 °C; in experiment [3], 0.32 °C; in experiment [4], -0.3 °C; in experiment [5], 0.27 °C; in experiment [6], 0.36 °C. The thermal shift (ΔTm) in experiment [7] is -2.31 °C; in experiment [8], 2.4 °C.

For `C[C@H]1CO[C@@H]2Cn3cc(C(=O)NCc4ccc(F)cc4F)c(=O)c(O)c3C(=O)N12`, the thermal shift (ΔTm) was 0.13 °C in experiment [1]; -2.15 °C in experiment [2]; 0.09 °C in experiment [3]; -0.04 °C in experiment [4]; -0.88 °C in experiment [5]; 0.4 °C in experiment [6]. In addition, the shift in melting temperature (ΔTm) was -0.95 °C in experiment [7] and 0.47 °C in experiment [8].

What is called ΔTm is the shift of the melting midpoint relative to a reference.
